{"source": "PubChem BioAssay", "data": [{"test": "compound effects on lung adenocarcinoma cell viability – A549, calcein-AM fluorescence, 48 h, basal, profiling panel (AID 1162); also: test concentration not given here", "details": "higher = more signal", "values": [{"molecule": "O=C1N(Cc2ccccc2)c2ccccc2C[C@@]12COC(c1ccc(OCCCO)cc1)=N2", "z-score": -0.633}, {"molecule": "COc1ccc([Si](C)(C)[C@H]2[C@H](CC(=O)N3Cc4ccccc4C[C@H]3CO)O[C@@]3(C(=O)N(c4ccccc4)c4ccccc43)[C@@H]2C)cc1", "z-score": -0.782}, {"molecule": "C=C(COC)/C(=C/C[C@@H](OC(C)=O)c1ccccc1OCCO)c1cnc2ccccc2c1", "z-score": 0.106}, {"molecule": "O=C(NCc1ccccc1)[C@@H]1c2ccccc2C(=O)N(Cc2cc(C(F)(F)F)cc(C(F)(F)F)c2)[C@H]1c1ccc(CO)cc1", "z-score": -0.108}, {"molecule": "COCCOC(=O)N1C(=O)[C@@]2(c3cc(C#CCNC(N)=O)ccc31)[C@H](C(=O)Nc1nc3ccccc3s1)[C@H]1C(=O)O[C@H](c3ccccc3)[C@H](c3ccccc3)N1[C@@H]2c1ccccc1OCCO", "z-score": 1.01}, {"molecule": "CC=CC(O)C1C=CC2C(=O)NC(=O)C2N1Nc1ccc(Cl)cc1Cl", "note": "(stereo unspecified)", "z-score": -1.54}, {"molecule": "CCCCN1CC=CC23O[C@@H]4/C=C\\CCCOC(=O)C4[C@H]2C(=O)N(C(CO)C(C)C)[C@@H]3C1=O", "note": "(stereo partly specified)", "z-score": 0.374}, {"molecule": "COc1ccc([Si](C)(C)[C@H]2[C@H](CC(=O)N3Cc4ccccc4C[C@H]3CO)O[C@@]3(C(=O)N(C)c4c(Br)cc(C)cc43)[C@@H]2C)cc1", "z-score": -2.66}, {"molecule": "CC(C)(C)N1CC=CC23O[C@@H]4/C=C\\CCCOC(=O)C4[C@H]2C(=O)N(CCCCCO)[C@@H]3C1=O", "note": "(stereo partly specified)", "z-score": -0.373}, {"molecule": "C=C(CCCC)/C(=C/C[C@H](OC(=O)c1ccncc1)c1ccccc1OCCO)c1cc(C(=O)OC)ccc1OC", "z-score": -0.0906}, {"molecule": "COc1ccc(C(=O)Nc2ccc(CN3C(=O)[C@@]4(O[C@@H](CCn5cc(CCO)nn5)[C@H]([Si](C)(C)c5ccc(OC)cc5)[C@H]4C)c4ccccc43)cc2)cc1", "z-score": -0.883}]}]}
